Compound activity from PubChem.
Shown are actives, neighbours in structure and some others; about 12% of the full set was active somewhere.
HP1b binding inh: blocks HP1-beta chromodomain binding to methylated histone tails; 390,000 compounds, 0.56% hits; Potency, µM (top dose mostly 114 µM), for the others: top-dose activity change, negative = inhibition, hits mostly inhibitors; AlphaScreen HP1-beta / biotin-H3K9me3 peptide binding; P83916; also: nearly all actives have a fitted effect of over 70% in size
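Compound inhibition of the preformed complex between 50 nM HP1-beta and 50 nM biotinylated H3K9me3 peptide was read by AlphaScreen. Buffer was PBS pH 7.4 with 0.01% Tween-20. Incubations ran 30 min at room temperature, with 10 ug/mL donor/acceptor beads.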
BAZ2B block: inhibitors of human BAZ2B bromodomain; AID 504333; AlphaScreen BAZ2B-H3K14Ac peptide displacement; 360,000 compounds, 4.4% hits; Q9UIF8; Potency, µM (doses to about 114 µM), inactives show top-dose activity change, negative = inhibition, hits mostly inhibitors; also: % is scaled to controls: 0 for no effect and ±100 for the full control effect; nearly all actives have a fitted effect of over 60% in size
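AlphaScreen luminescence quantifies BAZ2B engagement of H3K14Ac peptide; the protein and biotinylated peptide are both at 50 nM final, buffer PBS pH 7.4 with 0.01% Tween-20, all steps at room temperature.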
Sfp PPTase inh: blocks B. subtilis Sfp PPTase activity; 310,000 compounds, 3.5% hits; Potency, µM, for inactives: largest response in the series, negative = inhibition, hits mostly inhibitors; Q9F4F7; Biochemical Sfp PPTase activity, qHTS;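 also: the enzyme is Sfp with the accession as filed and its product quenches rhodamine fluorescence; 0% = enzyme reaction without inhibitor and -100% = no enzyme wells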
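Fluorescence-quenching assay with 15 nM Sfp, 5 uM rhodamine-CoA and 12.5 uM BHQ-2-labelled ybbR peptide in pH 7.6 Hepes/MgCl2 buffer. Enzyme was pre-incubated with compound for 15 min at room temperature. Rate was taken from the 30-min fluorescence change (525/598 nm).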
JMJD2A Tudor: inhibitors of human JMJD2A Tudor domain | 390,000 compounds, 4.4% hits | Potency, µM (titrated, usually from 114 µM), inactives show at the top dose activity change, negative = inhibition, usual class: inhibitors | AlphaScreen JMJD2A-Tudor / H3K4me3 peptide binding | O75164; also: % is scaled to controls: 0 for no effect and ±100 for the full control effect; nearly all actives have a fitted effect of over 50% in size
G9a block: inhibitors of human histone lysine methyltransferase G9a | Q96KQ7 | G9a H3K9 monomethylation, AlphaScreen, 2 h | Potency, µM (doses to about 102 µM), for inactives: at the highest dose activity, negative = inhibition, usual class: inhibitors | 350,000 compounds, 8.8% hits | AID 504332; also: % is scaled to controls: 0 for no effect and ±100 for the full control effect; nearly all actives have a fitted effect of over 75% in size
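Step 1: enzyme (final 20 nM) with compound, 15 min RT. Step 2: substrate peptide 500 nM and SAM 20 uM, 2 h RT. Step 3: anti-H3K9me1 antibody and AlphaScreen beads, 10 min, then plate read.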
TDP1 block: blocks human tyrosyl-DNA phosphodiesterase 1; Q9NUW8; AID 485290; Potency, µM (top dose mostly 130 µM), inactives show top-dose activity change, negative = inhibition, hits mostly inhibitors; 350,000 compounds, 0.28% hits; recombinant TDP1, AlphaScreen DNA substrate cleavage; also: % is scaled to controls: 0 for no effect and ±100 for the full control effect; nearly all actives have a fitted effect of over 40% in size
Target sequence (Q9NUW8 whole entry, looked up): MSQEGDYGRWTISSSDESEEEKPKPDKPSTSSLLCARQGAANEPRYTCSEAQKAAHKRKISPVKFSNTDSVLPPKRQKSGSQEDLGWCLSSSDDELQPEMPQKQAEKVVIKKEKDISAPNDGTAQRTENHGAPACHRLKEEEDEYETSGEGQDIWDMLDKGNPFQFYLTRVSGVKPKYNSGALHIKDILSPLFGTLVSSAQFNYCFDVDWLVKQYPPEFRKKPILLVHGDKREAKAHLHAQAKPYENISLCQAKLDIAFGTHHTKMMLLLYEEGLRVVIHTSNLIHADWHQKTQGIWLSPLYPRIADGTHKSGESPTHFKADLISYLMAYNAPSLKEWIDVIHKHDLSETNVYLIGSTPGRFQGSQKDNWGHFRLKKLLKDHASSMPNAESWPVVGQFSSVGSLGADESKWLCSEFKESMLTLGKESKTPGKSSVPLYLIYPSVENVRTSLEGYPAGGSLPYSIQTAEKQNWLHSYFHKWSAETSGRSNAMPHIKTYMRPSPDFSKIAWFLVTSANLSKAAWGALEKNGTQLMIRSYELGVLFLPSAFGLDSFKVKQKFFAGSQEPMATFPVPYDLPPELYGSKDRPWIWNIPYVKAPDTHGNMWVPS
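Recombinant E. coli-expressed Tdp1 (1 nM) preincubated with compound 15 min at RT, then 5'-biotin/3'-phosphotyrosine-FITC DNA substrate (15 nM) added for 5 min. AlphaScreen beads (10 ug/ml) added, 10 min RT; tyrosine-FITC cleavage read as signal loss.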
Starred values were filed as active, the others as inactive; u = inconclusive; x = not tested or not shown; ! = a repeat was not active; [ ] = dose if it differs, or a comment. Calls follow the shape of the dose curve; as a rule, active = well fitted curve in the direction sought with a large enough effect; inconclusive = small, poorly fitted or top-dose-only effect, or another doubt; inactive = no such curve, though single readings can be large; an effect the other way counts as inactive or inconclusive. Potency is read from the fitted curve at half-maximal effect.

SMILES	HP1b binding inh	BAZ2B block	Sfp PPTase inh	JMJD2A Tudor	G9a block	TDP1 block
COc1ccc(C(=O)NCCNc2nc3ccc(C)cc3cc2C#N)cc1	49%	-34%	u	1%	45µM*	x
CCOC(=O)C1=C(O)/C(=C\c2ccc(O)c(OCC)c2)N=C1C	1%	-19%	-1%	-7%	u	-3%
Cc1ccc(OCCN2CCNCC2)c([N+](=O)[O-])c1	-7%	56µM*	-29%	40µM*	8.9µM*	-8%
COc1ccc(CNC(=O)Cn2c(=O)n3nc(-c4cccc(F)c4)nc3c3ccccc32)cc1OC	22%	1%	x	-7%	-19%[59 µM]	0%
COc1cc(C)ccc1OCc1cc(C(=O)N2CCCCCC2)no1	29%	24%	4%	16µM*	x	x
O=C(CN1CCN(C(=O)C2CCCO2)CC1)Nc1ccc(Cl)c(Cl)c1 (stereo not given)	34%	-7%	11%	9%	79µM*	3%
CCC1=C(c2ccc(C)cc2)S(=O)(=O)N=C1N1CCC(C(=O)NCc2ccc(N(C)C)cc2)CC1	-21%	u	x	u	13µM*	10%
CC1CCCC(NC(=O)CCNC(=O)c2ccccc2Cl)C1C (stereo not given)	37%	8%	x	-3%	u	0%
Cc1ccc(NC(=O)[C@@H]2CCCN2S(=O)(=O)c2ccc(Cl)cc2)cc1	11%	x	x	-8%	x	0%
S=c1nc2ccccc2c2nc(-c3ccccc3Br)[nH]n12	17%	11%	-3%	-8%	10%[0.501 µM]	x
O=C(CSc1nnnn1C1CCCCC1)Nc1ccccc1N1CCOCC1	31%	-27%	-1%	-10%	35µM*	-3%
CCOC(=O)C1CCN(C(=O)c2nn(-c3ccc(OC)cc3)c(=O)c3c2c2ccccc2n3C)CC1	33%	x	x	-9%	-1%[59 µM]	-7%
COc1ccc(CNC(=O)Cn2c(=O)nc(-c3ccccc3)c3cc(Cl)ccc32)cc1OC	44%	-14%	x	-2%	4%[12.7 µM]	4%
Cc1ccc(NC(=O)CSc2nc(=O)n(Cc3ccco3)c3c2CCC3)cc1F	5%	-22%	x	-28%	-11%[59 µM]	5%
CCN1CCN(CC(O)COC(c2ccccc2)c2ccccc2C)CC1 (stereo not given)	u	22µM*	u	5.6µM*	3.2µM*	x
COc1cc(/C=N/N2CCN(c3ccccc3)CC2)cc(OC)c1OC(C)=O	u	45µM*	2%	56µM*	18%[0.501 µM]	x
Cc1ccc(NC(=O)CSC2=NN3CCCC(=O)N=C3S2)cc1Cl	-27%	2%	19%	-17%	37%	4%[0.0935 µM]
CC(=O)c1cccc(NC(=O)C2CCN(S(=O)(=O)c3ccc4c(c3)CCCN4C(C)=O)CC2)c1	17%[57 µM]	0%	x	-15%	2%[59 µM]	2%
Cc1ccc(OCc2ccc(C(=O)O)o2)c([N+](=O)[O-])c1	20%	-4%	-12%	-11%	50µM*	3%
CNC(=S)NNC(=O)c1sc(-c2cc(C)on2)nc1C	11%	-17%	9%	-29%	0%[59 µM]	1%
NC(Cc1ccc2nonc2c1)C(=O)O (stereo not given)	-6%	79µM*	u	8.9µM*	13µM*	0%
O=C1C(Cc2ccccc2)Nc2ncnc(N3CCN(c4ccccc4)CC3)c2N1Cc1ccccc1 (stereo not given)	6%	u	x	63µM*	u	x
N#CC1=C(N)Oc2cc3ccccc3cc2C1c1cccs1 (stereo not given)	18%	-12%	79µM*	-9%	8%[0.0925 µM]	7%
COc1ccc(/C=C/C(=O)NCCN2CCOCC2)cc1OC	22%	-31%	12%	u	u	-4%
CCCCC/C=C\C\C=C/C=C/C=C/[C@@H](SC[C@H](N)C(=O)O)[C@@H](O)CCCC(=O)O	x	x	12%	x	38%[59 µM]	4%
SMILES	HP1b binding inh	BAZ2B block	Sfp PPTase inh	JMJD2A Tudor	G9a block	TDP1 block
COC(=O)CCCC1=CC2=CC(=O)C(C)(OC(=O)c3cnc4ccccc4n3)C(=O)C2=CO1 (stereo not given)	x	x	11%	x	x	-1%
Cc1nc(NC(=O)c2ccc([N+](=O)[O-])cc2Cl)sc1C(=O)N(C)C	-22%	-28%	40µM*	u	u	-1%
COc1ccc(C(=O)N2CCC(c3ccncc3)CC2)cc1OC	11%	2%	x	-9%	-5%[59 µM]	1%
CCOC(=O)c1c(C)[nH]c(CCC(=O)NCc2ccccc2Cl)c1C	13%[57 µM]	-14%	x	-19%	-1%[59 µM]	5%
Cc1cc(=O)oc2cc(OCC(=O)N/N=C/c3ccccc3[N+](=O)[O-])ccc12	5%	-25%	u	-32%	u	56µM*
CN(C)c1cccc(C(=O)NNC(=O)NC2CCCCC2)c1	22%	-5%	9%	-9%	4%	5%
CCOC(=O)c1cnc2c(cnn2CC)c1NN=C(C)C	x	x	45µM*!	x	30µM*	-13%[56.1 µM]
CCOC(=O)C1CCN(C(=O)CS(=O)Cc2nc(-c3ccc(C)cc3)oc2C)CC1 (stereo not given)	18%	3%	u	-14%	28µM*	2%
NC(=O)C1(NC(=O)[C@@H]2CC3(CC(c4cccc(NC(=O)c5cc([N+](=O)[O-])cc([N+](=O)[O-])c5)c4)=NO3)CN2C(=O)c2ccccc2)CC1 (stereo not given in full)	19%	-38%	79µM*	u	x	9%
Cc1ccccc1CN1CCN(C(=O)c2cc(-c3ccncc3)nc3ccccc23)CC1	-13%	u	u	u	35µM*	8%
COC(=O)c1cnc(SCc2ccc([N+](=O)[O-])cc2)n1C	24%	-15%	20%	-23%	u	6%
CCOc1ccc(CCNC(=O)CCC(=O)Nc2ccc3nc(N4CCN(C)CC4)cc(C)c3c2)cc1OCC	6%	-36%	12%	-3%[11.4 µM]	4%[59 µM]	8%
Cc1cc2occ(CC(=O)N(C)CC(=O)Nc3cccc(F)c3)c2cc1C	20%	-36%	19%	-9%	x	2%
O=C(NNc1ccc(F)cc1)c1c(F)cccc1Cl	26%	3%	8%	-1%	u	-5%
COC(=O)c1cnc2c(c(C)nn2C)c1OC	14%	4%	9%	1%	18%	0%
CCCCc1cc2c(cn1)=C(OC(=O)C1CCCC1)C(C)(OC(=O)CC)C(=O)C=2 (stereo not given)	x	x	10%	x	x	6%[21 µM]
COc1ccc(CN2COc3ccc4c(-c5ccccc5)cc(=O)oc4c3C2)cc1OC	22%	0%	x	-17%	9%[59 µM]	4%
Cn1c(=O)c(Nc2ccc(O)cc2)c2c3c(cccc31)C(=O)c1ccccc1-2	18µM*	6.3µM*	-17%	7.9µM*	13µM*	3%
CC1CC1C(=O)OCC(=O)Nc1ccc(N=Nc2ccccc2)cc1 (stereo not given)	u	28µM*	-14%	-28%	35µM*	-1%
CC(=O)Nc1ccccc1NS(=O)(=O)c1ccccc1NO	1%	x	x	-21%	x	0%
